EP2 antag = inhibitors of human EP2 prostaglandin E2 receptor | inhibition, % at 25 µM | hit rate 0.52% among 260,000 | AID 1422 | C6 glioma cells expressing human EP2, cAMP TR-FRET; cells stimulated with saturating PGE2;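 active means percent inhibition above 40 after rounding to a whole number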;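 further: rat C6 glioma host cells with rolipram phosphodiesterase inhibitor present; the protocol text gives 20 µM as final concentration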
Target sequence (P43116 whole entry, looked up): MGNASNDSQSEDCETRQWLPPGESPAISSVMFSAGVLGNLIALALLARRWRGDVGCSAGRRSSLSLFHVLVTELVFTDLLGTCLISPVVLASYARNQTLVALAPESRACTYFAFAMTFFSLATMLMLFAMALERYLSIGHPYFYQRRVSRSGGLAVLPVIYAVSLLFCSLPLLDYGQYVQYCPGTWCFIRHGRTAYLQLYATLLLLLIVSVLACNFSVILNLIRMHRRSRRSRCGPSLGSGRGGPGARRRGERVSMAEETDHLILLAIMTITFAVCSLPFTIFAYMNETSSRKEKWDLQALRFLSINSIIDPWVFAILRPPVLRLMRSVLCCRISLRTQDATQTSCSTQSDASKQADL
CHT inh = inhibitors of human choline transporter CHT; CHT-expressing cells, membrane potential dye, choline response; active compounds read low; AID 488975; Q9GZV3; hit rate 0.86% among 310,000; B-score at 10 µM;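 active means B-score over 3 SD under the library average, and starting fluorescence ratio not unusually high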;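 further: choline stimulus applied at its EC90 after an EC20 pre-addition; B-score computed on integrated fluorescence ratio after choline addition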
CHT allo act = allosteric activators of human choline transporter CHT | Q9GZV3 | CHT-expressing cells, membrane potential dye, choline EC20; active compounds read high; LV-AA mutant CHT in HEK293 cells | B-score at 10 µM | hit rate 0.49% among 310,000;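 active means initial fluorescence not abnormally high and integrated response B-score, plate-corrected, over 3 SD above library mean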
EP2 modulator = modulators of human EP2 prostaglandin E2 receptor | P43116 | EP2-expressing cells, cAMP HTRF FRET, PGE2 co-stimulation | induction, % at 25 µM | hit rate 0.83% among 260,000;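 active means compounds whose cAMP rise, as percent of the full-agonist control response, exceeds 60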;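 further: rat C6 glioma line stably carrying human EP2 under a CMV promoter; the protocol text gives 20 µM as final concentration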
A number is an active result; ! = not confirmed by another sample. Rows were chosen to be rich in hits. Some 2% of all compounds tested hit in one or more screens of this group.

How did NS(=O)(=O)c1ccc(N=Nc2cc3ccccc3c(C(=O)O)c2O)cc1 do in these assays?
EP2 antag: 45; EP2 modulator: inactive

What do the screens show for `CCOC(=O)c1c(CN2CCCCC2)n(C)c2cc(Br)c(O)c(CN(C)C)c12`?
EP2 antag: inactive; CHT inh: inactive; CHT allo act: 11; EP2 modulator: inactive

Results for CN(C)Cc1ccc(C(C)(C)C)cc1-c1cc(C(C)(C)C)ccc1CN(C)C ?
EP2 antag: 50.9; EP2 modulator: inactive

How did COc1ccc(S(=O)(=O)n2nc(-c3cc(OC)c(OC)c(OC)c3)cc2N)cc1OC do in these assays?
EP2 antag: inactive; CHT inh: inactive; CHT allo act: inactive; EP2 modulator: inactive

What do the screens show for `COc1ccccc1NC(=O)N(CCCO)Cc1cc2cc(C)ccc2[nH]c1=O`?
EP2 antag: inactive; EP2 modulator: inactive

How did O=c1oc2c(Br)cc(Br)cc2cc1-c1nnc(-c2ccccc2)o1 do in these assays?
EP2 antag: inactive; EP2 modulator: inactive

What do the screens show for `O=[N+]([O-])c1cccc(/C=C/c2nc3ccc([N+](=O)[O-])cc3[nH]2)c1`?
EP2 antag: 44; CHT inh: inactive; CHT allo act: inactive; EP2 modulator: inactive

Results for CCOC(=O)CSc1nnc2c3ccccc3nc(Cc3ccccc3)n12 ?
EP2 antag: inactive; EP2 modulator: 64.6

How did O=C(CN1CCC(O)(c2cccnc2)CC1)Nc1ccccc1F do in these assays?
EP2 modulator: inactive

How did CCc1cc2cc3c(cc2nc1SCC(=O)NCc1ccccc1)OCO3 do in these assays?
EP2 antag: inactive; EP2 modulator: 81

Results for CC(CCc1nc2ccccc2s1)(c1ccc(O)cc1)c1ccc(O)cc1 ?
EP2 antag: 99.9; EP2 modulator: inactive

What do the screens show for `Cc1cccc(NC(=O)CSc2nccc(C)n2)c1`?
EP2 antag: inactive; EP2 modulator: inactive

What do the screens show for `O=C(CSc1nnc(Cn2c(=O)sc3ccccc32)n1-c1ccccc1)N1CCCC1`?
EP2 antag: inactive; CHT inh: inactive; CHT allo act: inactive; EP2 modulator: inactive

What do the screens show for `CN(Cc1nnc(-c2ccccc2)o1)S(=O)(=O)c1ccc2c(c1)NC(=O)CO2`?
EP2 antag: inactive; EP2 modulator: inactive

Results for CCOc1ccc2[nH]c(=O)c(CN(Cc3nnnn3C3CCCCC3)CC3CCCO3)cc2c1 (stereo unspecified) ?
EP2 antag: inactive; EP2 modulator: inactive

Results for Cc1cccc2c3c([nH]c12)CCN(C)C3 ?
CHT inh: -5.84; CHT allo act: inactive

What do the screens show for `O=C(Nn1c(Cc2cccs2)nc2ccccc2c1=O)c1ccc(F)c(F)c1`?
EP2 antag: inactive; CHT inh: inactive; CHT allo act: inactive; EP2 modulator: inactive

Results for O=C(CSc1nc(-c2ccco2)cc(C(F)(F)F)n1)Nc1ccccc1Cl ?
EP2 antag: inactive; EP2 modulator: inactive

How did COc1cc2cc(C)c(SCC(=O)Nc3ccc(NC(C)=O)cc3)nc2cc1OC do in these assays?
EP2 antag: inactive; EP2 modulator: inactive

Results for CCCCN1C(=O)C2ON(c3ccccc3C)C(c3ccco3)C2C1=O (stereo unspecified) ?
EP2 antag: inactive; CHT inh: inactive; CHT allo act: inactive; EP2 modulator: 63

How did CCCCCc1cc(=O)oc2c(C(CCN3CCCCC3)c3ccc(OC)cc3)c(OC)cc(OC)c12 (stereo unspecified) do in these assays?
EP2 antag: inactive; CHT inh: inactive; CHT allo act: inactive; EP2 modulator: inactive

What do the screens show for `O=C(CCC1CCCC1)N1CCC[C@H]1Cn1nc(-c2ccc(F)cc2)ccc1=O`?
EP2 modulator: inactive

What do the screens show for `Fc1ccccc1Cn1nnc2c(NCc3ccncc3)ncnc21`?
EP2 antag: inactive; EP2 modulator: inactive

Results for COc1cc(/C=N/NC(=O)CSc2cc(C)c(Br)cc2C)ccc1O ?
EP2 antag: 41; CHT inh: inactive; CHT allo act: inactive; EP2 modulator: inactive

What do the screens show for `COc1ccc(C2(CNC(=O)/C=C/c3ccc(Cl)cc3)CCOCC2)cc1OC`?
EP2 antag: inactive; EP2 modulator: inactive

How did Cn1nc(-c2ccccc2)nc1-c1ccccc1 do in these assays?
CHT inh: inactive; CHT allo act: inactive

How did Oc1cc(O)c2c(c1)O[C@H](c1ccc(O)c(O)c1)[C@@H](O)[C@@H]2c1c(O)cc(O)c2c1O[C@@H](c1ccc(O)c(O)c1)[C@H](O)C2 do in these assays?
EP2 antag: 51.1; EP2 modulator: inactive

What do the screens show for `Cc1cc[nH]c(=O)c1NCc1cc2c(C)nn(-c3ccccc3)c2[nH]c1=O`?
EP2 antag: 46; EP2 modulator: inactive

Results for Cc1nc(NC(=O)CSc2nc3c(C)cccc3cc2C#N)sc1C ?
EP2 antag: inactive; EP2 modulator: inactive

What do the screens show for `CC1=N[C@@](C)(COC(=O)[C@]2(C)N[C@](C)(CO)CO2)COC1=O`?
EP2 antag: 47.7; EP2 modulator: inactive

Results for CCOc1ccc([C@@H]2C[C@H](O)C(=O)N2C)cc1 ?
EP2 antag: inactive; EP2 modulator: inactive

Results for Cc1cc(C)c2ccc(C)[n+]([O-])c2c1O ?
EP2 antag: inactive; CHT inh: -19.7; CHT allo act: inactive; EP2 modulator: inactive

Results for COc1ccc2cc1Oc1ccc(cc1)C[C@H]1c3c(cc(OC)c4c3Oc3cc5c(cc3O4)CCN[C@H]5C2)CCN1C ?
EP2 antag: 46.9; EP2 modulator: inactive

What do the screens show for `COc1cc([N+](=O)[O-])ccc1NC(=S)NNC(=O)c1ccc2c(c1)OCO2`?
CHT inh: -5.7; CHT allo act: inactive

What do the screens show for `CCOc1ccc(NC(=S)Nc2ccc3nsnc3c2)cc1`?
EP2 antag: 43.9; CHT inh: inactive; CHT allo act: inactive; EP2 modulator: inactive

What do the screens show for `Cc1csc(NC(=O)CN2C(=O)c3ccccc3S2(=O)=O)n1`?
CHT inh: inactive; CHT allo act: inactive

What do the screens show for `CN1CCN(Cc2nc3ccccc3c(=O)n2Cc2nc(-c3ccc([N+](=O)[O-])cc3)cs2)CC1`?
EP2 antag: 49; CHT inh: inactive; CHT allo act: inactive; EP2 modulator: inactive

What do the screens show for `Cc1ccc2cc(CN(Cc3nnnn3Cc3ccc(F)cc3)C3CCCC3)c(=O)[nH]c2c1C`?
EP2 antag: inactive; EP2 modulator: inactive

What do the screens show for `CCc1ccc(N2C(=O)C3ON(c4ccccc4)C(c4ccco4)C3C2=O)cc1` (stereo unspecified)?
EP2 antag: inactive; CHT inh: inactive; CHT allo act: inactive; EP2 modulator: inactive

Results for Cc1ccc(C)c2[nH]c(=O)c(C(c3nnnn3CCc3ccccc3)N3CCCCC3)cc12 (stereo unspecified) ?
EP2 antag: inactive; EP2 modulator: 85

Results for Cc1cccc2cc(CN(Cc3ccco3)C(=S)Nc3ccccc3)c(=O)[nH]c12 ?
EP2 antag: inactive; EP2 modulator: inactive

How did CO/N=C\C(=N\Nc1ccc(OC)cc1)C(=O)c1ccccc1 do in these assays?
EP2 antag: inactive; CHT inh: inactive; CHT allo act: inactive; EP2 modulator: 61.9

How did COc1ccc(C(=O)c2ccc(OC)c(N)c2)cc1N do in these assays?
EP2 antag: inactive; CHT inh: inactive; CHT allo act: 12; EP2 modulator: inactive
